Results as given in PubChem BioAssay AID1159580 (chemical genetic matrix, 2015).
Values joined by “and” are separate entries in the source; they are usually repeats but may differ in a detail not shown here. Equal values may be shown once. Hit rate of the full screen: of about 5,500 compounds, about 2,000 (36%) were called active. Not shown: some 18% with an inconclusive outcome. Rule as the data show it: active = normalized growth mostly below about 0.91 (no sharp cut-off); inconclusive = no clear call, values can overlap the other calls; inactive = mostly above about 0.92. Some of the results follow.

Assay: chemical genetic growth profiling, strain panel (AID 1159580);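 also: tested at 20 µM; growth read once vehicle control cultures reached saturation at 30 °C; 1 = growth at the plate median or of vehicle wells; lower values mean less growth of the strain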
Details: S. cerevisiae deletion strains, growth OD

Measured: normalized growth

CC(=O)Nc1ccccc1
inactive: locus YAL021C, strain ccr4, active compounds read low 0.971 | locus YAL026C, strain drs2, active compounds read low 0.977 | locus YAL030W, strain snc1, active compounds read low 0.972 | locus YBL061C, strain skt5, active compounds read low 0.962 | locus YBR009C, strain hhf1, active compounds read low 0.977 | locus YBR021W, strain FUR4, active compounds read low 1.02 | locus YBR023C, strain chs3, active compounds read low 0.961 | locus YBR171W, strain sec66, active compounds read low 0.965 | locus YBR229C, strain ROT2, active compounds read low 0.957 | locus YBR231C, strain swc5, active compounds read low 0.963 | locus YBR279W, strain paf1, active compounds read low 0.981 | locus YCL011C, strain gbp2, active compounds read low 0.962 | locus YCL016C, strain dcc1, active compounds read low 0.966 | locus YCL029C, strain bik1, active compounds read low 0.983 | locus YCL061C, strain MRC1, active compounds read low 0.987 | locus YCL069W, strain vba3, active compounds read low 0.962 | locus YCR088W, strain abp1, active compounds read low 0.976 | locus YDL005C, strain med2, active compounds read low 0.98 | locus YDL035C, strain GPR1, active compounds read low 0.987 | locus YDL040C, strain nat1, active compounds read low 0.97 | locus YDL074C, strain BRE1, active compounds read low 0.963 | locus YDL101C, strain DUN1, active compounds read low 0.98 | locus YDL134C, strain PPH21, active compounds read low 1.02 | locus YDL185W, strain tfp1, active compounds read low 0.986 | locus YDL192W, strain arf1, active compounds read low 0.985 | locus YDR001C, strain nth1, active compounds read low 0.974 | locus YDR069C, strain doa4, active compounds read low 0.959 | locus YDR101C, strain arx1, active compounds read low 0.982 | locus YDR137W, strain rgp1, active compounds read low 1.01 | locus YDR150W, strain NUM1, active compounds read low 0.983 | locus YDR159W, strain sac3, active compounds read low 0.977 | locus YDR162C, strain NBP2, active compounds read low 0.995 | locus YDR195W, strain ref2 0.935 | locus YDR297W, strain sur2, active compounds read low 0.975 | locus YDR318W, strain mcm21, active compounds read low 0.999 | locus YDR334W, strain swr1, active compounds read low 0.956 | locus YDR335W, strain msn5, active compounds read low 0.982 | locus YDR388W, active compounds read low 0.986 | locus YDR392W, strain spt3, active compounds read low 0.993 | locus YDR502C, strain sam2, active compounds read low 0.989 | locus YEL003W, strain gim4, active compounds read low 0.973 | locus YEL037C, strain rad23, active compounds read low 0.972 | locus YEL061C, strain CIN8 (second series), active compounds read low 0.962 | locus YEL061C, strain CIN8, active compounds read low 0.975 | locus YER015W, strain faa2, active compounds read low 0.977 | locus YER016W, strain bim1, active compounds read low 0.973 | locus YER110C, active compounds read low 0.977 | locus YER111C, strain swi4, active compounds read low 0.972 | locus YER155C, strain BEM2 (second series), active compounds read low 0.981 | locus YER155C, strain BEM2, active compounds read low 0.999 | locus YER167W, strain BCK2, active compounds read low 0.999 | locus YFR010W, strain ubp6, active compounds read low 0.96 | locus YGL078C, strain dbp3, active compounds read low 0.99 | locus YGL086W, strain mad1, active compounds read low 0.981 | locus YGL167C, strain pmr1, active compounds read low 0.947 | locus YGL173C, strain kem1, active compounds read low 0.967 | locus YGL227W, strain vid30, active compounds read low 0.966 | locus YGL240W, strain doc1, active compounds read low 0.965 | locus YGL248W, strain PDE1, active compounds read low 0.976 | locus YGL253W, strain hxk2, active compounds read low 0.982 | locus YGR135W, strain pre9, active compounds read low 1 | locus YGR229C, strain SMI1, active compounds read low 0.973 | locus YGR252W, strain gcn5, active compounds read low 0.968 | locus YHR013C, strain ard1, active compounds read low 0.942 | locus YHR027C, strain rpn1, active compounds read low 0.973 | locus YHR030C, strain SLT2, active compounds read low 0.991 and 0.975 | locus YHR079C, strain IRE1 (second series), active compounds read low 0.99 | locus YHR079C, strain IRE1, active compounds read low 0.969 | locus YHR094C, strain hxt1, active compounds read low 0.988 | locus YHR129C, strain ARP1, active compounds read low 0.993 | locus YHR142W, strain chs7, active compounds read low 0.963 | locus YHR200W, strain rpn10, active compounds read low 0.986 | locus YIL066C, strain RNR3, active compounds read low 0.968 | locus YIL073C, strain SPO22, active compounds read low 1.03 | locus YIL125W, strain kgd1, active compounds read low 0.983 | locus YIR030C, strain dcg1, active compounds read low 0.988 | locus YJL092W, strain hpr5, active compounds read low 0.977 | locus YJL095W, strain BCK1 (second series), active compounds read low 0.966 | locus YJL095W, strain BCK1, active compounds read low 0.98 and 0.984 | locus YJL115W, strain asf1, active compounds read low 0.951 | locus YJL129C, strain trk1, active compounds read low 0.981 | locus YJL134W, strain LCB3, active compounds read low 0.992 | locus YJL154C, strain vps35, active compounds read low 0.975 | locus YJL164C, strain tpk1, active compounds read low 0.963 | locus YJL166W, strain qcr8, active compounds read low 0.976 | locus YJL168C, strain set2, active compounds read low 0.978 | locus YJL187C, strain SWE1 (second series), active compounds read low 0.965 | locus YJL187C, strain SWE1, active compounds read low 0.972 | locus YJR043C, strain POL32, active compounds read low 0.968
